sPLA2-III inh = Inhibits HGIII-sPLA2 liposome hydrolysis, primary screen; inhibition, % at 12.2 µM; QFRET BODIPY PC-A2 liposome hydrolysis, fluorescence; AID 743126; 370,000 tested, 0.56% active;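 active means inhibition above mean plus 3 SD of compounds lying within the high and low control bounds, cut at about 19% in these data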
Target sequence (Q9NZ20 whole entry, looked up): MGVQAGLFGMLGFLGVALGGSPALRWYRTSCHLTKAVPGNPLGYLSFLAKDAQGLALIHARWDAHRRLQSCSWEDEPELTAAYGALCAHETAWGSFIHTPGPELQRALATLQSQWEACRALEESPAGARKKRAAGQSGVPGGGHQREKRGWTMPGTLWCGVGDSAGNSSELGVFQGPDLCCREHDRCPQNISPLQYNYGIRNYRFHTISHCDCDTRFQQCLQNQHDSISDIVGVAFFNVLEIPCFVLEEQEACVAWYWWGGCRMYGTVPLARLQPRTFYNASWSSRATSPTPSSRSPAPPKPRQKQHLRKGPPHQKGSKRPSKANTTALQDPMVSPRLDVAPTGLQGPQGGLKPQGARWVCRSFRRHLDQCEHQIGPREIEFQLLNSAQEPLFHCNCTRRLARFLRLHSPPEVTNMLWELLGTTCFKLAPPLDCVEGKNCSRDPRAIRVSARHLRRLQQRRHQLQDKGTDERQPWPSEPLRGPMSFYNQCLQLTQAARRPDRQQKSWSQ
MsrA inh = bovine MsrA inhibition. purified bovine MsrA, absorbance read-out. 360,000 tested, 0.75% active. inhibition, % at 15.5 µM; in the data active means inhibition above about 4.5%
rCAG binder = molecules binding r(CAG) RNA repeats. r(CAG) RNA repeat, TO-PRO-1 dye displacement fluorescence. inhibition, % at 3 µM. 370,000 tested, 1.3% active;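 active means inhibition above the plate cutoff, the mean of all test compounds on that plate plus 3 SD, cut at about 35% in these data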;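 further: higher means more dye released from RNA so lower well fluorescence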
MsrA act = activators of bovine methionine sulfoxide reductase A | purified bovine MsrA, absorbance read-out | AID 602163 | activation, % at 10.6 µM | 360,000 tested, 0.3% active; in the data active means activation above about 7.5%
sPLA2 confirm = human GIII-sPLA2 inhibition, confirmation; recombinant hGIII-sPLA2, BODIPY PC-A2 QFRET fluorescence; inhibition, % at 12.2 µM; 2,000 tested, 34% active; shares compounds with sPLA2-III inh; AID 743280;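 active means mean inhibition across triplicates above the hit cutoff set in the earlier primary screen, cut at about 19% in these data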
BODIPY interf = 535nm fluorescence interference, HGIII-sPLA2 counter-screen; AID 743282; shares compounds with sPLA2-III inh; BODIPY FL product fluorescence interference, QFRET; inhibition, % at 12.2 µM; 2,000 tested, 8.5% active;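 active means average inhibition above the solvent-only control mean plus 3 SD, cut at about 6% in these data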
BODIPY interf DR = counter-screen for HGIII-sPLA2 inhibitors: 535nm fluorescence interference, dose response; shares compounds with sPLA2-III inh; BODIPY FL product fluorescence interference, cell-free; IC50, µM; 240 tested, under 10 active; AID 743455;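 active means IC50 at or below 10 µM; inactive means IC50 above 10 µM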
Large screens that a line does not name were inactive (follow-up assays come after a bar, where shown). Rows were chosen to be rich in hits. Some 2.8% of all compounds tested hit in one or more screens of this group.

CCN(CC)C(=O)CN1C(=O)COCC1=O	none
COc1cc2cc(NC(C)=O)cc(NCc3ccccc3)c2cc1OC	sPLA2-III inh 20.8 | sPLA2 confirm inactive | BODIPY interf inactive
CCOc1cc(NC(=S)NCc2ccco2)c(OCC)cc1NC(=O)CC(C)C	sPLA2-III inh 20.4 | sPLA2 confirm inactive | BODIPY interf inactive
OCCN(CCO)CC(O)Cn1c2ccccc2c2ccccc21 (stereo not drawn)	none
Cc1cc(CN(C)C(=O)CC2C(=O)NCCN2Cc2c(F)cccc2Cl)n[nH]1 (stereo not drawn)	none
COc1ccc(NC(=S)c2ccccc2)cc1	none
O=S(=O)(Cc1ccc(Cl)cc1)N1CCCC1	sPLA2-III inh 21 | sPLA2 confirm inactive | BODIPY interf inactive
CCN(CC)Cc1cc(C(C)(C)C)cc(N2CCOCC2)c1O	none
COc1ccc2nc(SCC(=O)Nc3ccc4c(c3)CCC4)[nH]c2c1	none
COc1ccc(-c2c(C)nc3c(-c4ccc(F)cc4)cnn3c2N)cc1	sPLA2-III inh 19.3 | sPLA2 confirm inactive | BODIPY interf inactive
CCCNS(=O)(=O)c1ccc(CCC(=O)N2CCN(CC)CC2)cc1	sPLA2-III inh 20.9 | sPLA2 confirm inactive | BODIPY interf inactive
CN(CCCS(=O)(=O)[O-])c1ccc(/C=C/c2ccc3ccccc3[n+]2C)cc1	sPLA2-III inh 21.4 | sPLA2 confirm inactive | BODIPY interf inactive
COc1ccc(/C=C2\SC(=S)N(CCC(=O)Nc3ccccc3C(=O)O)C2=O)cc1	none
COc1cc(C)ccc1OCCOCCOc1ccccc1Br	none
COc1ccc(C(=S)Nc2ccc(N(C)C)cc2)cc1	sPLA2-III inh 23 | sPLA2 confirm 26 | BODIPY interf inactive
O=C(Cc1noc2ccccc12)NNC(=S)Nc1ccc(Cl)cc1	sPLA2-III inh 29 | sPLA2 confirm 26 | BODIPY interf inactive
CCOc1ccc(N(CC(=O)NC2CCCCC2)S(=O)(=O)c2ccc(C)cc2)cc1	none
Cc1ccc(S(=O)(=O)NC(=O)Nc2ccc(N(C)C)cc2)cc1	none
Cc1ccc(N=Nc2ccc3ccccc3c2O)cc1	sPLA2-III inh 20.4 | sPLA2 confirm 30.4 | BODIPY interf 8.3
CCN(CC(=O)NC(C)(C)C)C(=O)COc1c(Cl)cc(Cl)c2ccc(C)nc12	none
Cc1ccc(NC(=S)c2ccc(N(C)C)cc2)cc1	sPLA2-III inh 25 | sPLA2 confirm inactive | BODIPY interf inactive
O=C(NCCc1ccncc1)Nc1ccc(F)cc1	sPLA2-III inh 20 | sPLA2 confirm inactive | BODIPY interf inactive
Cc1ccc(-c2cc(C(=O)NN=Cc3c(O)ccc4ccccc34)[nH]n2)cc1C	sPLA2-III inh 26 (no result: MsrA inh, MsrA act) | sPLA2 confirm inactive | BODIPY interf inactive
Cc1cccc2c1N(CCCOc1ccccc1)C(=O)C2=O	sPLA2-III inh 21 | sPLA2 confirm inactive | BODIPY interf inactive
Clc1ccc(OCCCN2CCCCC2)c(Br)c1	sPLA2-III inh 21.9 | sPLA2 confirm inactive | BODIPY interf inactive
CN(Cc1nccs1)C(=O)C1CCC(=O)N(CCc2ccc(Cl)cc2)C1 (stereo not drawn)	none
CC(C)(C)NC(=S)NCCc1ccccc1	sPLA2-III inh 20.1 | sPLA2 confirm 24.1 | BODIPY interf inactive
C=CCOc1c(Cl)cc(Cl)cc1S(=O)(=O)NCCO	none
Cc1cc(C(=O)NNC(=S)NC(C)c2ccccc2)c2ccccc2n1 (stereo not drawn)	sPLA2-III inh 23.8 | sPLA2 confirm 29.1 | BODIPY interf inactive | BODIPY interf DR inactive
COc1ccc2c3n([n+]([O-])c2c1)CCN=C3c1ccc(C)cc1	none
COc1ccc(C(NC(C)=O)c2nccc3cc(OC)c(OC)cc23)cc1OC (stereo not drawn)	sPLA2-III inh 20 | sPLA2 confirm inactive | BODIPY interf inactive
O=C(COc1ccc(Br)cc1)Nc1ccc(C(=O)Nc2ccccc2C(=O)O)cc1	none
O=C(N/N=C/c1ccc2c(c1)OCO2)c1cccc(NC(=O)c2ccccc2Cl)c1	none
CSC1=NC2(CCCCC2)CC12C=CC(=O)C=C2	none
CC[C@H](C)[C@H](NC(=O)OCc1ccccc1)C(=O)OCC(=O)N(C)CC(=O)Nc1ccccc1Cl	none
Cc1c(OCC(=O)N2CCC(C(N)=O)CC2)ccc2c3c(c(=O)oc12)CCC3	none
NC(N)=NS(=O)(=O)c1ccc(NC(=S)NC(=O)/C=C/c2ccco2)cc1	none
Cc1ccc(-n2c(N)c(Br)c(=O)[nH]c2=O)cc1C	none
CCN(CC)C1CCN(C(=O)c2ccc(OC3CCN(Cc4ccccn4)CC3)cc2)C1 (stereo not drawn)	none
CCS(=O)(=O)N1CCC(C(=O)NCc2cccnc2)CC1	sPLA2-III inh 20 | sPLA2 confirm inactive | BODIPY interf inactive
O=C(/C=C/c1cccnc1)c1ccc(O)cc1	sPLA2-III inh 22 | sPLA2 confirm inactive | BODIPY interf inactive
O=C(NCc1ccccc1)/C(=C/c1ccccc1)NC(=O)c1ccco1	none
CCC(=O)NC(c1cccs1)c1cc([N+](=O)[O-])c2cccnc2c1OC (stereo not drawn)	sPLA2-III inh 19 | sPLA2 confirm inactive | BODIPY interf inactive
O=S(=O)(Cc1ccc(Cl)cc1)N1CCCCCC1	none
Cn1cccc1CC(=O)NNC(=S)Nc1ccc(Cl)cc1	sPLA2-III inh 24 | sPLA2 confirm 27 | BODIPY interf inactive
CC(C)NC(=O)c1ccccc1NC(=O)/C=C/c1cccc([N+](=O)[O-])c1	sPLA2-III inh 23 | sPLA2 confirm inactive | BODIPY interf inactive
O=C(NCCCn1ccnc1)c1ccc(Cl)cc1	sPLA2-III inh 21 | sPLA2 confirm inactive | BODIPY interf inactive
COc1ccc(NC(=O)C(=O)c2cn(CC(=O)N3CCCC3)c3ccccc23)c(OC)c1	none
O=C(NCCCN1CCc2ccccc2C1)Nc1ccc(Br)cc1	none
CCOC(=O)C1(C)CCN1C(=O)Cc1ccc(OC)cc1 (stereo not drawn)	sPLA2-III inh 25 | sPLA2 confirm inactive | BODIPY interf inactive
COc1ccc(S(=O)(=O)N2CCN(C(=O)c3cc(C4CC4)nn3-c3ccccc3)CC2)cc1OC	none
CC(=O)N1CCN(c2ccc(NCc3ccc(-c4ccc(Br)cc4)o3)cc2)CC1	sPLA2-III inh 20 | sPLA2 confirm 20 | BODIPY interf inactive
Cc1ccc(NS(=O)(=O)c2cccc(C(=O)N3CCOCC3)c2)cc1	none
CCOc1ccc(C2C(C(=O)c3ccco3)=C(O)C(=O)N2Cc2cccnc2)cc1 (stereo not drawn)	none
Nc1ccc(N2CCN(c3cccc(Cl)c3)CC2)cc1	sPLA2-III inh 23 | sPLA2 confirm inactive | BODIPY interf inactive
O=C1c2ccccc2C(=O)c2c(NCCCN(CCO)CCO)cccc21	sPLA2-III inh 20 | sPLA2 confirm 31 | BODIPY interf inactive | BODIPY interf DR inactive
